In all, about 290,000 compounds went through this assay and about 1,800 (0.62%) were called active. The sample holds actives, similar compounds and a random draw of the others, so the mix is not that of the screen. Rule as the data show it: active = inhibition above about 50%; inactive = the rest.
Assay: NOD2 signaling inhibitors, cell-based, luminescence, uHTS, HEK293 (AID 1566)
Details: HEK293 NOD2/NF-kB luciferase reporter, at 4 µM, hits give high values

Row | Compound | inhibition
1 | CC1Cc2ccccc2N1c1ncnc2nc[nH]c12 (stereo not given) | 1.3% (inactive)
2 | Cc1c(=O)n(OCc2ccccn2)c2ccccc2[n+]1[O-] | 9.3% (inactive)
3 | CN=c1scc(-c2ccccc2F)n1/N=C/c1ccc(O)c(O)c1O | 18.1% (inactive)
4 | Cc1ccc(-n2c(C)nc3ncnc(-c4ccccc4)c32)cc1 | 17.9% (inactive)
5 | C(=N\Nc1nc2ccccc2[nH]1)/c1ccc2c(c1)OCCO2 | -126% (inactive)
6 | COc1cccc(/C=N/Nc2ccc(C(=O)O)cc2)c1O | 82.8% (active)
7 | O=C(Nc1cccc(S(=O)(=O)Nc2ccc(Cl)cc2)c1)c1ccc2c(c1)OCCO2 | 55.7% (active)
8 | Cc1onc(-c2c(Cl)cccc2Cl)c1C(=O)NC(=S)N1CCOCC1 | 11.9% (inactive)
9 | Nc1nc(Nc2cccc(Cl)c2)nc(NCCO)c1[N+](=O)[O-] | 15.3% (inactive)
10 | CN(Cc1ccccc1)c1ncnc2ccc(Br)cc12 | 20.7% (inactive)
11 | CC(=O)c1c(O)ccc2c(-c3ccccc3)cc(=O)oc12 | 13% (inactive)
12 | CC(C)(C)c1ccc(OC(=O)Nc2ccc(O)c(C(=O)O)c2)cc1 | 51.6% (active)
13 | Cc1nn(-c2ccccc2Cl)c(Cl)c1/C=N/Nc1nc2ccccc2s1 | 78.1% (active)
14 | CCOc1ccc(OCc2ccc(C(=O)N/N=C(\C)c3ccccn3)cc2)cc1 | 76.9% (active)
15 | CCN1CCN(Cc2ccc(NC(=O)c3cc(NC(=O)C(=O)c4c[nH]c5ccccc45)cc(OC)c3)cc2C(F)(F)F)CC1 | 5.4% (inactive)
16 | Cc1ccc2[nH]c3c(N4CCN(Cc5ccc6c(c5)OCO6)CC4)ncnc3c2c1 | 49.8% (inactive)
17 | CCN(CC)CCNC(=O)c1cccc(NC(=O)C(=O)c2ccccc2NC(C)=O)c1 | 3.6% (inactive)
18 | COc1ccc(C(=O)CSc2cc(C)nc3nc(C)nn23)cc1OC | 14% (inactive)
19 | CCCCc1ccc(NC(=S)NCCc2ccc(S(N)(=O)=O)cc2)cc1 | 24.9% (inactive)
20 | COc1ccc(C2NC(=S)NC(C)=C2C(=O)c2ccccc2)cc1OC (stereo not given) | 3.4% (inactive)
21 | CCOc1ccc(C(=O)CSCC(=O)O)cc1 | 6.2% (inactive)
22 | CCCC(=O)C1=C(O)C(C(=O)OC)C(C)(C)CC1=Nc1cccc2ccccc12 (stereo not given) | 13.4% (inactive)
23 | C=CCc1cccc2cc(C(=O)Nc3cccc(C(=O)O)c3)c(=O)oc12 | -0.7% (inactive)
24 | C#CCOc1ccc(/C=C2/C(=O)NN(c3ccc(F)cc3)C2=O)cc1OC | 9.7% (inactive)
25 | COc1ccccc1NC(=O)CSC1=NC(=O)C(Cc2ccccc2)C(=O)N1 (stereo not given) | -3% (inactive)

Row | Compound | inhibition
26 | COc1ccc(-c2cnc(N)nc2-c2ccc(OCc3ccccc3)cc2O)cc1 | -4.2% (inactive)
27 | O=C(NCc1ccon1)C1CCC(=O)N(CCc2ccc(Cl)cc2)C1 (stereo not given) | 6.3% (inactive)
28 | Cc1ccc(S(=O)(=O)Nc2ccccc2C(=O)N2CCN(C)CC2)cc1 | 4% (inactive)
29 | CN(Cc1ccccc1)C(=O)[C@H]1CCC(=O)N1Cc1ccco1 | -2.2% (inactive)
30 | Cc1cc(OCC(=O)Nc2ccncc2)ccc1Br | 38.2% (inactive)
31 | C[C@@H]1C(=O)O[C@H]2[C@H]1CC[C@@]1(C)C(=O)C=C[C@@](C)(O)[C@H]21 | 1.1% (inactive)
32 | COc1cc(/C=C2\SC(=O)N(CC(=O)Nc3ccccc3F)C2=O)cc(Cl)c1O | 18.4% (inactive)
33 | CC(=O)NNC(=S)NC(=O)c1cccc([N+](=O)[O-])c1 | 14.7% (inactive)
34 | O=c1oc2ccccc2cc1-c1cn(-c2ccccc2)c(=S)[nH]1 | 80.6% (active)
35 | CC(C)(C)c1ccc(C(=O)NNC(=O)c2cccc(-n3cnnn3)c2)cc1 | 13.7% (inactive)
36 | CCCN(CCC)CC(O)COc1ccc2c(c1)OCO2 (stereo not given) | 4.6% (inactive)
37 | Cc1cc(NC(=O)CSc2nnnn2C)n(-c2ccccc2)n1 | 6.4% (inactive)
38 | O=C(CNC(=O)C1COc2ccccc2O1)N/N=C/c1ccc(O)cc1O (stereo not given) | 8.2% (inactive)
39 | O=C1/C(=C/c2cccnc2)CC/C1=C\c1cccnc1 | 1.3% (inactive)
40 | Cc1cc(C(=O)NCc2cccs2)ccc1[N+](=O)[O-] | 0.2% (inactive)
41 | CC(=O)Oc1ccc(OC(C)=O)c2c1CC(C)=C(C)C2 | 33.6% (inactive)
42 | CC(C)(C)C(=O)Nc1cc2nn(-c3ccccc3)nc2cc1Cl | 76.2% (active)
43 | O=C(O)c1ccc(/C=C2\CCCc3c2nc2ccccc2c3C(=O)O)cc1 | 8.2% (inactive)
44 | CCOC(=O)c1nc2sc3c(c2c(=O)[nH]1)CCC(C)C3 (stereo not given) | 45.5% (inactive)
45 | O=C(CNC(=O)C1COc2ccccc2O1)N/N=C\c1ccccc1Cl (stereo not given) | 19.9% (inactive)
46 | CCc1ccc(-c2nnn(CCC(=O)OC)n2)cc1 | 54.4% (active)
47 | COc1ccc(NC(=O)CSc2ccc(-c3sc(C)nc3C)nn2)cc1OC | 5.8% (inactive)
48 | Cc1ccc(N2CC(C(=O)N3CCN(C(=O)c4ccco4)CC3)CC2=O)cc1 (stereo not given) | 3.8% (inactive)
49 | Cc1nc2scc(C)n2c(=O)c1S(=O)(=O)NC(C)c1ccccc1 (stereo not given) | 20.2% (inactive)
50 | CC1CCN(S(=O)(=O)c2ccc(NC(=O)CNC3CCCCC3)cc2)CC1 | -15.2% (inactive)

Row | Compound | inhibition
51 | COc1ccc(OCC(=O)Nc2cccc(NC(=O)c3ccco3)c2)cc1 | 1.8% (inactive)
52 | Cc1nc(C)c(C(=O)N/N=C/c2cc(Br)ccc2O)s1 | 50.9% (active)
53 | Cc1c(/C(O)=C2/C(=O)C(=O)N(CCN3CCOCC3)C2c2ccccn2)cnn1-c1ccccc1 (stereo not given) | 56.8% (active)
54 | COc1ccc([N+](=O)[O-])c(S(=O)(=O)c2ccccc2)n1 | 29% (inactive)
55 | Cc1cc(/C=C2/C(=O)NN(c3ccccc3)C2=O)c(C)n1-c1cccc(O)c1 | -42.2% (inactive)
56 | COc1cccc(-c2nnc3sc(C4CCCCC4)nn23)c1 | 55.3% (active)
57 | COc1ccc(OC)c(Cc2nnc(CCC(=O)NCc3nc4ccccc4s3)o2)c1 | 5.2% (inactive)
58 | N#Cc1c(-c2ccccc2)nc(SCc2ccc(Cl)cc2)[nH]c1=O | 24.8% (inactive)
59 | Cc1cc(C(=O)CN2C(=O)c3ccccc3S2(=O)=O)c(C)n1-c1ccccc1 | 64.2% (active)
60 | CC(C)CCNC(=O)c1cc(S(=O)(=O)N2CCc3ccccc32)cn1C | 26.2% (inactive)
61 | O=C(COc1ccccc1)Nc1ccccc1NS(=O)(=O)c1cccs1 | 11.6% (inactive)
62 | CC1=CC(=C2C(=O)c3ccccc3C2=O)C=C(C)O1 | -31.6% (inactive)
63 | CCCCn1c(-c2nn(C)c(C)c2Cl)n[nH]c1=S | 19.7% (inactive)
64 | CCN(CC)S(=O)(=O)c1ccc2nnn(O)c2c1 | -3.6% (inactive)
65 | Cc1cccc(NS(=O)(=O)c2ccc(C(=O)NCCCN3CCOCC3)cc2)c1C | 14.9% (inactive)
66 | CC(C)CNC(=S)N1CCN(c2nc(-c3ccc(Cl)cc3)cs2)CC1 | 54.9% (active)
67 | O=C(CSc1nnc(-c2ccc(F)cc2)o1)Nc1ccc(S(=O)(=O)N2CCCCCC2)cc1 | -4.4% (inactive)
68 | COc1ccc(C(=O)Nc2sc3c(c2C(=O)O)CC(C)(C)OC3)cc1 | 8.8% (inactive)
69 | COc1ccc(-c2cc(=O)oc3cc(OCC(C)=O)ccc23)cc1 | -11.8% (inactive)
70 | CCOc1ccc(N(CC(=O)N2CCN(c3ccccc3OC)CC2)S(=O)(=O)c2ccc(F)cc2)cc1 | -13% (inactive)
71 | O=C(Oc1cccc2cccnc12)c1cccc([N+](=O)[O-])c1 | 11.2% (inactive)
72 | S=C(Nc1cc(Cl)cc(Cl)c1)N1CCN(c2ccccn2)CC1 | 14.1% (inactive)
73 | COc1ccc(Oc2nnc(-c3ccc(C)cc3)c3ccccc23)cc1 | 14.9% (inactive)
74 | COc1ccc(N2C(=O)c3ccccc3NC23CCC(C)CC3)cc1 (stereo not given) | -58.1% (inactive)
75 | O=C(NC1=NCCS1)C1COc2ccccc2O1 (stereo not given) | 63.1% (active)

Row | Compound | inhibition
76 | O=C1c2ccccc2-n2c1nc1ccccc1c2=O | 26.3% (inactive)
77 | CCN(CC)C(=O)C1CCN(S(=O)(=O)c2ccc3c(c2)CCCN3C(=O)C2CCC2)CC1 | 23.6% (inactive)
78 | COc1ccccc1C1=NC(c2ccc(F)cc2)N=C1C (stereo not given) | -33.6% (inactive)
79 | CCc1cc2c3c(c1)C(C)CC(C)(C)N3C(=O)C2=O (stereo not given) | 11.8% (inactive)
80 | Cc1ccc(NS(=O)(=O)c2ccc(-c3cnc(C4CC4)o3)cc2)cc1 | -3.1% (inactive)
81 | Cc1ccc(NS(=O)(=O)c2cc(NC(=O)c3cc(=O)[nH]c(=O)[nH]3)ccc2Cl)c(C)c1 | 22.6% (inactive)
82 | CCC(CC)c1nnc(NC(=O)C2CC(=O)N(C3CCCC3)C2)s1 (stereo not given) | 8% (inactive)
83 | CCN(CCCNC(=O)C1CCN(S(=O)(=O)N2CCC3(CC2)OCCO3)CC1)c1ccccc1 | 5.4% (inactive)
84 | c1ccc(-n2ncc3c(N4CCCCC4)ncnc32)cc1 | -32.5% (inactive)
85 | Cc1ccc(S(=O)(=O)N2CCCCC2)cc1NC(=O)CSc1ncnc2ccccc12 | -36.1% (inactive)
86 | O=C(Nc1ccc(Cl)cc1)c1ccncc1 | -5% (inactive)
87 | O=C(COc1ccc(Cl)cc1Cl)Nc1ccc(Cl)cn1 | -209% (inactive)
88 | Cn1c(Oc2ccc(Cl)cc2)c(C=O)c2ccccc21 | 48.5% (inactive)
89 | CC(=O)Nc1ccc(S(=O)(=O)N2CCN(CC(=O)NC3CCCC3)CC2)cc1 | -8.9% (inactive)
90 | COCCn1c(C)cc(C(=O)COC(=O)c2ccc[nH]c2=O)c1C | 29.6% (inactive)
91 | COc1cc(/C=C2\SC(=O)N(CCN)C2=O)ccc1OS(=O)(=O)c1cc(C)ccc1C | -1.9% (inactive)
92 | Cc1noc(C)c1C(=O)N1CCC2(CC1)Oc1ccc(F)cc1C(=O)C21CC(c2ccc(Cl)cc2)=NO1 (stereo not given) | 13% (inactive)
93 | O=S(=O)(Nc1nccs1)c1ccc(NCc2cc(Br)cc(Br)c2O)cc1 | 6.8% (inactive)
94 | COc1ccc(-n2c3c(cc(C(=O)NCc4ccco4)c2=O)C(=O)CC(C)(C)C3)cc1 | 10.7% (inactive)
95 | CCOC(=O)N1CCC(N2CCN(Cc3ccc(C)o3)C(CCO)C2)CC1 (stereo not given) | 2.4% (inactive)
96 | Cc1cc(C)c[n+](C(C)C(=O)c2ccc(-c3ccccc3)cc2)c1 (stereo not given) | 53.1% (active)
97 | COc1ccc(/C=C2\CCC/C(=C\c3ccc(OC)c(OC)c3OC)C2=O)c(OC)c1OC | -10.3% (inactive)
98 | O=S(=O)(Nc1nc2ccccc2nc1Nc1ccc2c(c1)OCO2)c1ccccc1 | 26% (inactive)
99 | Cc1cc(C(=O)Nc2ccccc2C(=O)O)ccc1NC(=O)COc1cccc(C)c1C | 47.7% (inactive)
100 | O=C(CCSc1nc(-c2ccco2)cc(C(F)(F)F)n1)N1CCN(c2ccccc2)CC1 | -17.1% (inactive)

— PubChem BioAssay AID1566 (Sanford-Burnham Center for Chemical Genomics, 2009)
